Screening data from PubChem.
The entries come from a sample that favours hits as a whole.
TTR transcr act = TTR transcription activators in neuroblastoma reporter cells, primary screen, cell-based, luminescence, SH-SY5Y, TTR promoter Gaussia luciferase; 100% = recombinant luciferase protein wells; activation, % at 16.7 µM; actives 1.3% (n = 92,000);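 active = activation above the mean of all tested compounds plus 3 SD, cut at about 9.5% in these data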;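 note: cells exposed to compounds for one day before reading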
HuH7 TTR inh = TTR promoter reporter inhibitors in hepatoma cells, counter-screen for TTR transcription activator project, cell-based, luminescence, HuH7 hepatoma | shares compounds with TTR transcr act | HuH7 TTR promoter-Gaussia luciferase reporter | inhibition, % at 16.7 µM | actives 4% (n = 1,100);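 active = average inhibition above the solvent-only control wells' mean plus 3 SD, cut at about 15% in these data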;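 note: inhibitors lower well luminescence so higher value means more inhibition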
TTR act confirm = TTR transcription activators, retest, confirmation, cell-based, luminescence, SH-SY5Y, triplicate | SHSY5Y TTR promoter Gaussia luciferase; 100% = purified Lucia enzyme wells, no cells | 1,100 tested, under 10 active | activation, % at 16.7 µM | shares compounds with TTR transcr act | AID 1117280, 2014;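 active = mean activation above a set limit taken from the earlier primary screen, cut at about 11% in these data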
Of the large screens only hits and unclear results are named; the others gave an inactive call (follow-up assays come after a bar, where shown).

CCC[C@H]1[C@@H](OC(=O)NCCc2c[nH]c3ccccc23)CC[C@@]23CCCN2C(=O)CCC[C@@H]13	none
COc1ccccc1NC(=O)NNC(=O)c1cc2ccccc2cc1O	none
CN1CCN(C(=S)Nc2ccc(S(N)(=O)=O)cc2)CC1	TTR transcr act 10.8 | HuH7 TTR inh inactive | TTR act confirm inactive
CC(=O)c1ccc(N2C(=NC(=O)C3CCCO3)SC3CS(=O)(=O)CC32)cc1 (stereo not drawn)	none
COc1ccccc1CN(CC(=O)NCc1ccco1)C(=O)CNS(=O)(=O)c1ccc(C)cc1	TTR transcr act 12.1 | HuH7 TTR inh inactive | TTR act confirm inactive
Nn1c(SCC(=O)Nc2ccc3c(c2)OCO3)nncc1=O	none
CCOC(=O)[C@]12CCCC=C1N(Cc1ccc(OC)cc1)C(=O)[C@@H]2CC(=O)N1CCSCC1	none
Cc1cc2c(s1)c1cnn(Cc3c(Cl)ccc(C)c3F)c(=O)c1n2C	none
COc1cc(/C=C/C(=O)OCC(=O)NCCC2=CCCCC2)cc(OC)c1OC	TTR transcr act 10 | HuH7 TTR inh inactive | TTR act confirm inactive
CSCc1c(C(=O)Nc2ccc(N3CCOCC3)cc2)oc2ccccc12	TTR transcr act 14.2 | HuH7 TTR inh inactive | TTR act confirm inactive
CC(C)C[C@H]1CN=C(Nc2ccccc2)N1CC(C)C	none
CCC[C@H]1[C@@H](NC(=O)c2ccc(C)cc2)CC[C@@]23CCCN2C(=O)CCC[C@@H]13	none
O=C(NCc1ccccc1Br)c1ccco1	none
O=C(Nc1cccc(F)c1)OC1CC2CC1[C@H]1CCCCN1[C@H]2Cc1ccccc1 (stereo partly drawn)	none
COc1ccccc1NC(=O)c1c(O)c2ccccc2[nH]c1=O	none
COc1ccc(CCNC(=O)c2ccc(OC)c(OC)c2)cc1OC	none
O=C(NCCc1c[nH]c2ccccc12)[C@H](Cc1c[nH]c2ccccc12)NC1(C(=O)NC2CCCCC2)CCCCCCC1	none
COC[C@H]1CCCN1c1cccc2c1S(=O)(=O)N(C1CC1)CC[C@@H](C)O2	none
COC[C@@H]1CCCN1c1cccc2c1S(=O)(=O)N1CC[C@@H](C1)O2	none
CCCCn1c(SCc2c(C)noc2C)nc2cc(S(N)(=O)=O)ccc21	TTR transcr act 16.2 | HuH7 TTR inh inactive | TTR act confirm inactive
CCC1(CC)Cc2ccccc2-c2[nH]c(=S)[nH]c(=O)c21	none
C=CC1CN2CCC1CC2C(O)c1ccnc2ccc(OC)cc12 (stereo not drawn)	TTR transcr act 13.2 | HuH7 TTR inh inactive | TTR act confirm inactive
O=C(N[C@@H]1CC[C@H]2SC[C@H](C(=O)O)N2C1=O)OCC1c2ccccc2-c2ccccc21	none
CCCCNCc1cc(OCC)c(OCC(N)=O)cc1Br	TTR transcr act 17.6 | HuH7 TTR inh inactive | TTR act confirm inactive
O=C(Nc1ccccc1)N(CCCN1CCOCC1)Cc1cc2cc3c(cc2[nH]c1=O)OCCO3	none
CNc1ccc(/C=C(\C#N)C(=O)Nc2ccccn2)cc1[N+](=O)[O-]	TTR transcr act 23.0 | HuH7 TTR inh inactive | TTR act confirm inactive
CCOC(=O)c1c(CN2CCCCC2)oc2ccc(OC)cc12	none
COC(CNC(=O)[C@H](Cc1c[nH]c2ccccc12)NC1(C(=O)NC(c2ccccc2)c2ccccc2)CCCCC1)OC	none
O=C(CSc1cccc[n+]1[O-])Nc1cc2c(cc1Cl)C(=O)c1ccccc1C2=O	none
CC(C)=CCC/C(C)=C/C[C@]12C[C@H](C(=O)O)N(C(=O)OC(C)(C)C)[C@@H]1N(C(=O)OC(C)(C)C)c1ccccc12	none
Fc1ccc(Cn2ccc3ccc(-c4ccc5ccn(Cc6ccc(F)cc6F)c5c4)cc32)c(F)c1	none
CCC1(C)Cc2ccccc2C(=O)N1 (stereo not drawn)	none
CCc1ccc(Oc2c(Cl)cnn(-c3ccc(C)cc3)c2=O)cc1	none
CCOC(=O)[C@@H]1CSCCS(=O)(=O)N1Cc1ccc(C(F)(F)F)cc1	none
CCC(=O)N(c1nnc(SCC(=O)NN2C(=O)NC3(CCC(C)CC3)C2=O)s1)C1CC1 (stereo not drawn)	none
Cc1ccccc1Nc1nc2ccccc2n1C(C)C	none
CCOC(=O)CCCCCCCCC(=O)Nc1ccc(-n2[nH]c(=O)cc2C)cc1	none
O=C(OCC#CCSc1nnc(-c2cccc3ccccc23)o1)c1ccc(F)cc1F	none
O=C(NNC(=O)c1ccc(Cl)cc1Cl)c1csc(-c2cccnc2)n1	none
O=C(O)c1ccccc1SC1CC(=O)N(c2cccc3ccccc23)C1=O (stereo not drawn)	none
O=C(NC1CCCCC1)OC[C@@H]1CSCCS(=O)(=O)N1	none
O=S1(=O)c2ccc(N3CCCC3)cc2Oc2ccccc2CN1Cc1cn(Cc2ccc(F)cc2)nn1	none
CC(C)(C)c1ccc(/C=C(\C#N)C(=O)Nc2ccccn2)cc1	none
COP(=O)(CC(=O)C(Cc1ccccc1)NC(=O)OC(C)(C)C)OC (stereo not drawn)	none
CN(C)c1nc(N(C)C)nc(N(C#N)Cc2ccc(Cl)cc2)n1	none
CCOc1ccc(C(=O)NCc2ccccc2OC)cc1	TTR transcr act 15.1 | HuH7 TTR inh inactive | TTR act confirm inactive
CCn1c(CCNC(=O)c2ccc(Cl)cc2Cl)n[nH]c1=S	none
c1ccc(-n2ncc3c(NCCN4CCCCC4)ncnc32)cc1	none
Cc1ccc(NC(=S)Nc2ccc(-c3nnc4n3CCCCC4)cc2)cc1C	none
Cc1cc(C)n(C(=O)CNc2cccc(Cl)c2C)n1	TTR transcr act 10.7 | HuH7 TTR inh inactive | TTR act confirm inactive
Cn1c(=O)c2c(ncn2CC(=O)N2CCN(S(=O)(=O)c3ccc(F)cc3)CC2)n(C)c1=O	none
C=CCN1C(=O)[C@H](CC(=O)NCC23CC4CC(CC(C4)C2)C3)[C@@]2(C(=O)OCC)CCCC=C12	none
CN1C(=O)[C@@](O)(c2cccn2C)c2cc(Cl)ccc21	none
COC(=O)[C@]12C[C@H](CC(=O)NCc3ccc(OC)c(OC)c3)C(=O)N(CCC3=CCCCC3)C1=C[C@H](C1CCCC1)O[C@@H]2C	none
Cc1ccc(S(=O)(=O)NNC(=O)C2CCN(S(=O)(=O)c3ccc(C)cc3)CC2)cc1	none
c1ccc(-c2nnc(-c3ccccn3)nn2)nc1	TTR transcr act 10.3 | HuH7 TTR inh inactive | TTR act confirm inactive
CCC1(C)Cc2ccccc2C(=S)N1 (stereo not drawn)	TTR transcr act 9.7 | HuH7 TTR inh inactive | TTR act confirm inactive
CCCC1CCC2(CC1)CCC2OC(=O)Nc1ccccc1OC (stereo not drawn)	none
Cc1csc(NC(=O)CSc2nnc(Cc3cccn3C)n2-c2ccc(F)cc2)n1	none
C[C@H]1[C@@H](NC(=O)C#Cc2ccccc2)CC[C@@]23CCCN2C(=O)CCC[C@@H]13	none
O=C(c1cc2nc(-c3ccccc3)cc(C(F)(F)F)n2n1)N1CCCC1	none
COC(=O)[C@]12C[C@H](CC(=O)NCc3cccs3)C(=O)N(CCC3=CCCCC3)C1=C[C@H](C1CCCC1)O[C@@H]2C	none
